# High-throughput results as filed in PubChem BioAssay.
# Sampled rows, rich in hits. Any-hit rate of the full collection: about 4.7%.
# KLK7 zymogen act – proKLK7 zymogen activators, primary screen, biochemical, fluorescence intensity; Kallikrein-7 (Homo sapiens), P49862; purified proKLK7, EDANS-DABCYL substrate fluorescence; 100% is mature enzyme control, 0% vehicle; activation, % at 7 µM; actives 0.9% (n = 370,000); AID 652039, 2013;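 active means activation above the mean of all tested compounds plus 3 SD, computed per campaign excluding outliers beyond control limits, cut at about 13% in these data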
# ADAM10 inh – human ADAM10 inhibitors, primary screen, biochemical, QFRET, HTS. recombinant ADAM10, EDANS/DABCYL FRET peptide cleavage, 3 h. AID 720582, 2013. actives 0.62% (n = 370,000). Disintegrin and metalloproteinase domain-containing protein 10 (Homo sapiens), O14672. inhibition, % at 7 µM;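 active means inhibition above a per-campaign cutoff equal to the mean of compounds falling between control-based bounds plus 3 SD, cut at about 20% in these data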;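 further: 0% = DMSO wells while the 100% control is not disclosed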
# rCAG RNA binder – binders of r(CAG) RNA repeats, primary screen, biochemical, fluorescence. r(CAG) RNA repeat, TO-PRO-1 dye displacement fluorescence. inhibition, % at 3 µM. actives 1.3% (n = 370,000). AID 651821, 2012;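 active means inhibition above the plate cutoff, the mean of all test compounds on that plate plus 3 SD, cut at about 35% in these data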;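 further: 0% = DMSO alone and 100% = 100 µM mitoxantrone as full dye displacement; higher means more dye released from RNA so lower well fluorescence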
# MPTP block – mitochondrial permeability transition pore inhibitors, primary screen, biochemical, isolated mouse mitochondria, absorbance; Ca2+ swelling absorbance, 30 min; inhibition, % at 10 µM; actives 1.4% (n = 360,000); AID 602449, 2012;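 active means inhibition of 50% or more, scaled per plate between neutral and stimulator controls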;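 further: 0% = DMSO wells given calcium and 100% = 1 mM EGTA wells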
# ADAM17 inh – ADAM17 inhibitors, primary screen, biochemical, QFRET; Disintegrin and metalloproteinase domain-containing protein 17 (Homo sapiens), P78536; recombinant ADAM17, EDANS/DABCYL FRET peptide cleavage; inhibition, % at 6.95 µM; actives 0.83% (n = 370,000);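 active means inhibition above the mean of compounds lying between control limits plus 3 SD, set per campaign, cut at about 8.5% in these data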;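 further: 0% = DMSO-only wells as the low control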
# DSG3 Ab inh – inhibitors of pemphigus antibody binding to DSG3, primary screen, biochemical, bead-based, flow cytometry, scFv-GFP | Desmoglein-3 (Homo sapiens), P32926 | DSG3-coupled beads, scFv-anti-DSG3-GFP binding; active compounds read low | binding (percent of control), % at 10 µM | actives 0.48% (n = 310,000) | AID 588358, 2011;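 active means binding more than 3 SD below its plate's average and above zero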;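 further: hits lower antibody fragment binding to DSG3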
# Rh123 counter – fluorescence retest of MPTP screen hits in isolated mitochondria, single concentration; shares compounds with MPTP block; membrane potential, Rhodamine 123 fluorescence; inhibition, % at 10 µM; actives 78% (n = 5,000); AID 624504, 2012; in the data active means inhibition above about 22%;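 further: 0% = DMSO vehicle and 100% = positive control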
# MPTP abs DR – mitochondrial permeability transition pore inhibitors, dose response, biochemical, absorbance, uHTS hits. AID 651561, 2012. shares compounds with MPTP block. IC50, µM. isolated mitochondria swelling. actives 58% (n = 780); in the data active means IC50 below about 20 µM
# MPTP cs DR – fluorescent counter-screen in isolated mitochondria, dose response, counter-screen for MPTP inhibitor project, biochemical, fluorescence, uHTS hits. shares compounds with MPTP block. actives 49% (n = 780). isolated mitochondria counterscreen, fluorescence read-out. IC50, µM; in the data active means IC50 below about 80 µM
# The depositor's hits bear a star; i = inactive; ? = inconclusive; / = no result given.
SMILES,KLK7 zymogen act,ADAM10 inh,rCAG RNA binder,MPTP block,ADAM17 inh,DSG3 Ab inh,Rh123 counter,others
Cc1ccc(NCC(=O)Nc2ccc(Br)cc2)cc1F,-1,0,4,60*,-2,96,70*,
COc1ccccc1CNc1nc(NCc2cnc(C)cn2)c2sccc2n1,0,-14,-1,-1,0,/,/,
O=S(=O)(c1cccc2cccnc12)N1CCC(c2cn3ccccc3n2)CC1,-1,-37,5,/,-8,/,/,
COc1cc(S(=O)(=O)N2CCN(Cc3ccc4c(c3)OCO4)CC2)ccc1NC(C)=O,0,1,3,0,-2,/,/,
O=C(c1ccc(Cl)nc1)N1CCN(C/C=C/c2ccccc2)CC1,0,-1,-4,-1,-3,123,/,
CCOC(=O)c1ccc(N2CCN(c3ccc(F)cc3)CC2)c(NC(=O)Nc2cccc(OC)c2)c1,0,3,5,92*,5,101,84*,
CC(C)[C@@H]1CC[C@@H](C)C[C@H]1OC(=O)C[n+]1cc(-c2ccc(Cl)cc2)n2c1CCCCC2,0,9,8,64*,1,/,86*,
CC(=O)N1CCCc2cc(S(=O)(=O)NCCC3=CCCCC3)ccc21,0,5,-3,51*,0,98,23*,
CCOC(=O)c1cnc2ccc(OCC)cc2c1NCc1ccccc1OC,0,-20,0,85*,-5,111,99*,
COC(=O)c1ccc(CNCC(O)COc2ccc(-c3ccccc3)cc2)cc1 (stereo not drawn),0,-1,1,89*,3,/,-4,MPTP abs DR=8.8*;MPTP cs DR=>80
O=C(Nc1ccc(F)cc1)Nc1csc2ccccc12,1,12,11,75*,4,103,91*,
C[C@@H]1CCN(C2CC2)S(=O)(=O)c2c(cccc2N2CCC[C@H]2CO)O1,0,0,1,/,0,/,/,
C=CC[C@@H](CC(=O)NCCO)C(=O)N[C@H](COC(=O)[C@H](CC=C)CC(=O)OC(C)(C)C)Cc1c[nH]c2ccccc12,1,-8,-1,0,2,96,/,
CC(=O)c1cccc(NS(=O)(=O)c2ccc(N/C=C\C(=O)c3ccc(F)cc3)cc2)c1,-7,-9,13,32,-1,93,/,
COc1ccc(-c2cc(C(F)(F)F)nc(SCc3cccc(C(=O)O)c3)n2)cc1,-1,-3,5,6,-3,89,/,
COc1cc(-c2c(C(=O)c3ccccc3)[nH]c(N)c2C(=O)NCCc2c[nH]c3ccccc23)ccc1F,-1,16,11,/,7,/,/,
O=C(O)COc1ccc(C(=O)c2ccccc2)cc1,0,-4,2,2,-3,107,/,
Cc1nn(-c2ccccc2)c(Cl)c1/C=N/O,0,3,-1,1,-1,93,/,
Nc1nc(F)nc2c1ncn2[C@@H]1O[C@H](COP(=O)(O)O)[C@@H](O)[C@@H]1O,0,-7,3,/,-1,/,/,
N#Cc1c(Nc2ccccc2)c(/C=N/N=C/c2ccccc2)c[nH]c1=O,0,-5,13,0,-1,100,/,
O=C(CCS(=O)(=O)Cc1ccc(Cl)cc1)NCCCN1CCN(c2ccccc2F)CC1,0,-6,-8,57*,0,102,-3,MPTP abs DR=>100;MPTP cs DR=>80
Cc1cnc(NS(=O)(=O)c2ccc(N)cc2)nc1-c1ccccc1O,0,-12,3,0,-4,107,/,
CN(C)Cc1c(C(=O)N/N=C/c2cccc(OCc3c(F)cccc3Cl)c2)nnn1-c1nonc1N,0,-5,1,61*,-3,?,-3,MPTP abs DR=6.3*;MPTP cs DR=<2.5*
c1ccc(CNc2nc(NCc3ccccc3)c3ccccc3n2)cc1,/,/,/,70*,/,120,109*,
CC1CCC2(CC1)NC(=O)N(CC(=O)Nc1ccc(C(N)=O)cc1)C2=O (stereo not drawn),-1,-19,4,2,-4,105,/,
SMILES,KLK7 zymogen act,ADAM10 inh,rCAG RNA binder,MPTP block,ADAM17 inh,DSG3 Ab inh,Rh123 counter,others
Cc1ccc(S(=O)(=O)N(C)c2ccc(C(=O)Nc3ccccn3)cc2)cc1,0,9,0,-1,4,97,/,
COc1cccc(CNC(=O)C2C3C=CC4(CN(Cc5ccccc5)C(=O)C24)O3)c1OC (stereo not drawn),1,-13,3,/,3,/,/,
CC1CCN(S(=O)(=O)N2CCC(C(=O)NCc3ccc(F)cc3Cl)CC2)CC1,0,1,0,0,-1,95,/,
COc1ccc(/C=C/c2nc(-c3ccccc3O)n[nH]2)cc1,0,12,21,56*,7,/,46*,
NC(=S)n1[nH]c(-c2ccc([N+](=O)[O-])cc2)c(N=Nc2cccc([N+](=O)[O-])c2)c1=O,0,-1,21,108*,0,101,76*,
Clc1ccc(C(c2ccccc2Cl)C(Cl)Cl)cc1 (stereo not drawn),0,-3,0,61*,-6,100,-5,MPTP abs DR=i;MPTP cs DR=>80
O=C(CSc1nnc(Cn2nnc3ccccc32)o1)N(Cc1ccc(Cl)cc1)c1ccccc1,0,6,-4,96*,3,110,103*,
Cc1ccc(C(=O)Nc2ccc(Br)c(C(F)(F)F)c2)cc1,0,19,3,94*,7,104,83*,
O=C1C(=O)c2c(ccc3ccccc23)-c2ccccc21,0,-5,4,2,-2,82,/,
CC(C)COc1ccc(C(=O)Nc2ccccc2[N+](=O)[O-])cc1,0,5,2,54*,2,100,-10,MPTP abs DR=>100;MPTP cs DR=>80
COC(=O)[C@]12C[C@H](CC(=O)NCc3cccc(C(F)(F)F)c3)C(=O)N(Cc3ccccc3)C1=C[C@H](COCc1ccccc1)O[C@@H]2C,0,11,4,/,4,/,/,
C=CCc1cc(Cl)ccc1OC(=O)Nc1cccc(Cl)c1,0,-4,4,93*,-4,94,97*,
CCc1nc(NCCN)c(C#N)c2c1CSC(C)(C)C2,1,-50,13,80*,-15,/,-10,MPTP abs DR=17*;MPTP cs DR=>80
CCN(CC(=O)Nc1ccc2c(c1)OCCO2)C(=O)C(C)Oc1ccc(Cl)cc1 (stereo not drawn),0,-7,-6,-1,-2,108,/,
C=CCNc1sc(C(=O)c2ccccc2)c(N)c1C#N,1,-5,-4,-2,2,93,/,
Clc1ccc(CNCCC2=CCCCC2)cc1,0,4,0,70*,-2,99,-7,MPTP abs DR=13*;MPTP cs DR=>80
O=C(Cc1ccc(Cl)cc1Cl)Nc1cccc(S(=O)(=O)Nc2ccccc2F)c1,-1,-3,29,65*,5,105,58*,
